Screening data deposited in PubChem by National Center for Advancing Translational Sciences (NCATS).
D1 PAM = enhances dopamine response at the human D1 receptor; potentiation, % at 10 µM; P21728; 360,000 tested, 0.036% active; AID 504651; HEK293 TREx D1 cells, calcium flux, dopamine EC20 potentiation; in the data active means potentiation above about 30%; further: 0% is about no effect
Target sequence (P21728 whole entry, looked up): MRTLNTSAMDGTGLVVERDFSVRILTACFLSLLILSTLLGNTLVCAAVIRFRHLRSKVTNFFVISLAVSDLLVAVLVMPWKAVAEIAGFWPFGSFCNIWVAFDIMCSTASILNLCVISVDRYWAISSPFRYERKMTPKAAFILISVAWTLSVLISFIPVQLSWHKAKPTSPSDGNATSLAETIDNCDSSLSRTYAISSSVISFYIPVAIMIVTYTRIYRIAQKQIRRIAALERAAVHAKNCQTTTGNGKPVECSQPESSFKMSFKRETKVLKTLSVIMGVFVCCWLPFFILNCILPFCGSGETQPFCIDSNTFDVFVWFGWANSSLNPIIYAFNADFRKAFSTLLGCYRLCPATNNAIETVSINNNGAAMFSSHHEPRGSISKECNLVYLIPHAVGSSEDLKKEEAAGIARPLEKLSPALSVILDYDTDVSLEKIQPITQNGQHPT
D1 antagonist = blocks dopamine activation of the human D1 receptor | P21728 | HEK293 TREx D1 cells, calcium flux, dopamine EC80; stronger effect = lower value | activity change, negative = inhibition, % at 10 µM | 360,000 tested, 3.2% active | AID 504652; in the data active means activity change below about -30%; further: on the % scale 0 is the no-effect control and ±100 the full control effect
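Compound effects on dopamine-evoked calcium signalling were measured in tetracycline-induced HEK293 Trex D1 cells. Dopamine at EC80 followed a 180 s compound pre-read, and fluorescence was tracked kinetically for 180 s more.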
D3 antag = antagonists of human D3 dopamine receptor; P35462; D3R cells, DiscoveRx beta-arrestin luminescence, antagonist mode; stronger effect = lower value; max response, negative = inhibition, %; 360,000 tested, 2.5% active; AID 652054; in the data active means max response below about -50%; inconclusive means no clear call, values can overlap the other calls; further: on the % scale 0 is the no-effect control and ±100 the full control effect
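Cells plated overnight at 1500 cells/well, then exposed to library compounds with dopamine controls for 90 minutes at 37 degrees C. DiscoveRx reagent added for 30–60 minutes at room temperature; luminescence read, quantitative HTS format.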
D3 ag = activates the human D3 dopamine receptor; D3R DiscoveRx beta-arrestin cells, luminescence, 90 min; max activation, %; 410,000 tested, 0.58% active; AID 652048; in the data active means max activation above about 30%; further: 0% is about no effect
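Agonist-mode cell screen: cells plated at 1500/well and incubated overnight at 37 °C, then exposed to library compounds for 90 min at 37 °C. Detection reagent was added for 30–60 min at room temperature, and luminescence was read.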
D1 agonist = agonists of human D1 dopamine receptor; HEK293 T-REx D1 cells, calcium flux, agonist mode; P21728; 360,000 tested, 1% active; activation, % at 2 µM; AID 504660; in the data active means activation above about 30%; further: 0% is about no effect
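Inducible HEK293 T-REx D1 cells, force-coupled to calcium signalling, were plated at 4000 cells/well with tetracycline and held overnight at 30 C. After no-wash calcium dye loading, compound-evoked calcium rise over 180 s flagged agonists.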
ERG-DNA inh = ERG Ets/DNA interaction inhibition. P11308. 370,000 tested, 0.028% active. Potency, µM (top dose mostly 76.9 µM), without a hit: top-dose FP activity, negative = inhibition, most hits filed as inhibitors. fluorescence polarization, His-ERG Ets domain / labelled DNA; active means well fitted inhibition curve with a large enough effect in the polarisation, with a control signal flat; inconclusive means small, poorly fitted or top-dose-only effect, or effect the other way, or a change in a side signal; inactive means no such curve, though single readings can be large or run the other way; the % refers to the polarisation;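 further: polarization taken with two DNA probes labelled with fluorescein and Texas red; potency means the concentration at half of the fitted maximal effect; % of control where 0% means no effect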
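His-tagged ERG Ets domain (1 uM in the protein solution; 300mM KCl, 50mM Tris-HCl, 1mM EDTA, 1mM DTT, pH 7.5) received compound, then a probe mix of 5 nM fluorescein-DNA and 100nM Texas-615-DNA. Fluorescence polarization was read for both dyes.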
Numbers without * were called inactive; ! = not active in a repeat. An excerpt weighted towards active compounds, which were near 6.1% of everything screened.

Results for O=[N+]([O-])c1ccc(-c2ccc(/C=N/Nc3nc(N4CCCCC4)nc(N4CCCCC4)n3)o2)cc1 ?
D1 PAM: -2; D1 antagonist: -2; D3 antag: 15; D3 ag: 10; D1 agonist: 47*; ERG-DNA inh: 1%

Results for O=C(Cc1cccs1)Nc1ccc(Cl)c(S(=O)(=O)N2CCOCC2)c1 ?
D1 PAM: 1; D1 antagonist: -33*; D3 antag: 0; D3 ag: -2; D1 agonist: 15; ERG-DNA inh: 11%

What do the screens show for `CC(=O)c1cccc(NC(=O)CSc2nnc(-c3cccnc3)o2)c1`?
D1 PAM: -2; D1 antagonist: -11; D3 antag: -12; D3 ag: 7; D1 agonist: 1; ERG-DNA inh: -3%

How did Cc1ccc(SCC(=O)Nc2ccc(S(=O)(=O)Nc3ncccn3)cc2)cc1 do in these assays?
D1 PAM: 4; D1 antagonist: -11; D3 antag: -1; D3 ag: -5; D1 agonist: 1; ERG-DNA inh: 5%

What do the screens show for `Cc1ccc2c(c1)C(N1CCCC1=O)CC(c1ccco1)N2` (stereo not given)?
D1 PAM: -6; D1 antagonist: -18; D3 antag: -17; D3 ag: -2; D1 agonist: 2; ERG-DNA inh: -1%

How did Cc1ccc(C)c(N2CCN(C(=O)c3c(C)oc4nc(C)nc(N5CCOCC5)c34)CC2)c1 do in these assays?
D1 PAM: -3; D1 antagonist: 2; D3 ag: -17; D1 agonist: 0; ERG-DNA inh: -3%

How did COc1ccccc1C(=O)Nc1ccc(C(=O)N2CCCC2)cc1 do in these assays?
D1 PAM: -10; D1 antagonist: -71*; D3 antag: 27; D3 ag: 2; D1 agonist: -3; ERG-DNA inh: -1%

What do the screens show for `NC(=O)CSc1nnc(NC(=O)C23CC4CC(CC(C4)C2)C3)s1`?
D1 PAM: -8; D1 antagonist: -16; D3 antag: 11; D3 ag: 40*; D1 agonist: -1; ERG-DNA inh: 1%

How did COc1ccc(C2Nc3ccccc3C(=O)N2NC(=O)c2ccccc2)cc1OC (stereo not given) do in these assays?
D1 PAM: -4; D1 antagonist: 6; D3 antag: -1; D3 ag: -7; D1 agonist: 3; ERG-DNA inh: -3%

How did COc1ccccc1C(CNC(=O)CNC(=O)c1ccc(Cl)c(Cl)c1)N1CCCC1 (stereo not given) do in these assays?
D1 antagonist: -38*; D3 antag: inconclusive; D3 ag: -8; D1 agonist: 9

How did CC1CCC(C(C)C)C(OC(=O)CSc2nccc(=O)[nH]2)C1 (stereo not given) do in these assays?
D1 PAM: -2; D1 antagonist: 8; D3 antag: 21; D3 ag: 0; D1 agonist: 4; ERG-DNA inh: -23%

Results for CCOC(=O)c1cn(-c2ccc([N+](=O)[O-])cc2)c2cc(Cl)c([N+](=O)[O-])cc2c1=O ?
D1 PAM: -4; D1 antagonist: -42*; D3 antag: 7; D3 ag: -6; D1 agonist: 2; ERG-DNA inh: -2%

How did COc1ccc(N(CC(=O)N2CCN(Cc3ccc4c(c3)OCO4)CC2)S(=O)(=O)c2ccc(F)cc2)cc1 do in these assays?
D1 PAM: 0; D1 antagonist: 3; D3 antag: -51*; D3 ag: -18; D1 agonist: 1; ERG-DNA inh: 0%

What do the screens show for `O=C(Nc1cccc([N+](=O)[O-])c1)ONC1=NCCCCC1`?
D1 PAM: -1; D1 antagonist: -4; D3 antag: 10; D3 ag: 4; D1 agonist: 6; ERG-DNA inh: 4%

Results for Cc1ccc(Sc2c([N+](=O)[O-])c(=O)n(C)c3ccccc23)cc1 ?
D1 PAM: -8; D1 antagonist: 12; D3 antag: -72*; D3 ag: -27; D1 agonist: -1; ERG-DNA inh: 3%

What do the screens show for `O=C(NCCC1=CCCCC1)C(c1ccccc1)c1ccccc1`?
D1 PAM: -8; D1 antagonist: -33*; D3 antag: -17; D3 ag: 0; D1 agonist: 5; ERG-DNA inh: 2%

What do the screens show for `COc1ccccc1CCn1cnc(C)c1CC(C)C`?
D3 antag: -78*; D3 ag: -18

What do the screens show for `O=C(O)c1cccc(NC(=O)c2cccc(S(=O)(=O)Nc3cccc([N+](=O)[O-])c3)c2)c1`?
D1 PAM: 16; D1 antagonist: -1; D3 antag: 0; D3 ag: 6; D1 agonist: 0; ERG-DNA inh: 10%

How did Cc1ccccc1OCCC(=O)OCC(=O)NC1CC1 do in these assays?
D1 PAM: -4; D1 antagonist: -1; D3 antag: 17; D3 ag: 3; D1 agonist: 2; ERG-DNA inh: 13%

Results for O=S(=O)(c1ccc(NC(=S)NCCc2ccccc2)cc1)N1CCOCC1 ?
D1 PAM: -2; D1 antagonist: -3; D3 antag: 6; D3 ag: 6; D1 agonist: 15; ERG-DNA inh: 2%

Results for Cc1ccc(-c2c(C(=O)N/N=C/c3cccc(Cl)c3)nnn2-c2nonc2N)cc1 ?
D1 PAM: -3; D1 antagonist: -6; D3 antag: -9; D3 ag: -2; D1 agonist: 16; ERG-DNA inh: 8%

Results for Cc1ccccc1-c1ccnc2[nH]n(-c3ccccc3)c(=O)c12 ?
D1 PAM: 14; D1 antagonist: -37*!; D3 antag: -28; D3 ag: 3; D1 agonist: 4; ERG-DNA inh: 5%

Results for OCCNCC(O)Cn1ccc2ccccc21 (stereo not given) ?
D1 PAM: -3; D1 antagonist: -18; D3 antag: -52*; D3 ag: -1; D1 agonist: 0; ERG-DNA inh: -2%

Results for CCOC(=O)C1(Cc2ccccc2)CCN(Cc2cnn(CC)c2)CC1 ?
D1 PAM: 1; D1 antagonist: 7; D3 antag: -16; D3 ag: -15; D1 agonist: 0; ERG-DNA inh: -1%

Results for CN(CCCN1c2ccccc2CCc2ccccc21)CC(=O)c1ccc(Cl)cc1 ?
D3 ag: -20

How did CCOC(=O)C1CCN(Cc2cccc(OCc3ccccc3)c2)CC1 do in these assays?
D1 PAM: -4; D1 antagonist: 6; D3 antag: -66*; D3 ag: 3; D1 agonist: 1; ERG-DNA inh: -9%
